# Screens as filed in PubChem.
# Shown are actives, neighbours in structure and some others; about 2.7% of the full set was active somewhere.
# IDH1 R132H inh: qHTS for Inhibitors of mutant isocitrate dehydrogenase 1 (IDH1): qHTS; IDH1-R132H enzyme, NADPH consumption, diaphorase/resazurin fluorescence; Isocitrate dehydrogenase [NADP] cytoplasmic (Homo sapiens), O75874; 0.093% of 390,000 active; Potency, µM (titrated, usually from 76.6 µM), for inactives: at the highest dose activity change, negative = inhibition, actives largely listed as inhibitors; further: potency means the concentration at half of the fitted maximal effect; on the % scale 0 is the no-effect control and ±100 the full control effect; nearly all actives have a fitted effect of over 65% in size
#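 IDH1-R132H (0.5 ug/mL) preincubated 30 min with compound, then NADPH (0.016 mM) and alpha-KG (2 mM) added; 80 min at RT, pH 7.5. Remaining NADPH coupled via diaphorase/resazurin to fluorescence (540/590 nm); concentration-response curves normalized to no-enzyme control.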
# LDHA block: qHTS assay for inhibitors of human lactate dehydrogenase; L-lactate dehydrogenase A chain (Homo sapiens), P00338; purified LDHA, NADH/diaphorase-resazurin fluorescence; active compounds read low; activity change, % (values are at about 110 or 230 µM); 0.15% of 480,000 active; in the data active means activity change below about -30%; inconclusive means mostly about -25% to -30%;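 further: plate controls were DMSO wells for no effect and wells without enzyme for full effect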
#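 Enzyme activity of human lactate dehydrogenase 5 (2 nM; 0.06 mM NADH, 0.2 mM pyruvate, 5 min, RT) is measured via a resazurin/diaphorase fluorescence readout of residual NADH.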
# 12-LOX inh: Primary qHTS assay for inhibitors of human arachidonate 12S-lipoxygenase (ALOX12): Round 2; Polyunsaturated fatty acid lipoxygenase ALOX12 (Homo sapiens), P18054; purified 12hLO, xylenol orange hydroperoxide absorbance; Potency, µM (highest dose often 108 µM), inactives show top-dose activity change, negative = inhibition, most hits filed as inhibitors; 1.1% of 580,000 active; further: potency means the concentration at half of the fitted maximal effect; on the % scale 0 is the no-effect control and ±100 the full control effect
# Target sequence (P18054 whole entry, looked up): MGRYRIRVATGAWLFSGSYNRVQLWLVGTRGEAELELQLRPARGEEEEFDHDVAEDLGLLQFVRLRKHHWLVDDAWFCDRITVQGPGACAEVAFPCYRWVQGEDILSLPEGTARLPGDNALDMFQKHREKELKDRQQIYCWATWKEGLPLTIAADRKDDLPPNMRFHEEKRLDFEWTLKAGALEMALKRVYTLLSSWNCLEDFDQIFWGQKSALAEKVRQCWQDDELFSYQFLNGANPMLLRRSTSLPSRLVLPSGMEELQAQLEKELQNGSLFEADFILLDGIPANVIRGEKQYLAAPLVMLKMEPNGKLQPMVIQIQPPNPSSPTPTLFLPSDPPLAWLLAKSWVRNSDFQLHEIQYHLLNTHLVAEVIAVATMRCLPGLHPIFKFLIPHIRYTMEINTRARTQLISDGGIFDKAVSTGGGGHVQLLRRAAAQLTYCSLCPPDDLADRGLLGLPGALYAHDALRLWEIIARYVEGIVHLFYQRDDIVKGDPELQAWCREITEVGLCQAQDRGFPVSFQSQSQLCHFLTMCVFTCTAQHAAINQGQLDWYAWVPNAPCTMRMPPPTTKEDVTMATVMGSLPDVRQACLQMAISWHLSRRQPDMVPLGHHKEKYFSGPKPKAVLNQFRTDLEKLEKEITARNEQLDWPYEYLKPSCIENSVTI
#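 Hydroperoxide product was detected by ferrous iron/xylenol orange as the 573 to 405 nm absorbance ratio. Arachidonic acid at 40 uM (final) was turned over for 30 min at room temperature by 150 nM human 12hLO, pH 7.0 Hepes buffer, after 15 min compound preincubation.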
# Nrf2 activator: qHTS of Nrf2 Activators; AREc32 ARE-luciferase reporter (MCF7-derived line), luminescence, 24 h; Potency, µM (top dose mostly 46.1 µM), for the others: at the top dose activation, actives largely listed as activators; 0.31% of 410,000 active; further: potency means the concentration at half of the fitted maximal effect; % of control where 0% means no effect; nearly all actives have a fitted effect of over 65% in size
#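 AREc32_Fluc, 1000 cells/well, OPTI-MEM + 5% FBS, o/n 37 deg C 5% CO2; 23 nL cpd by pin tool, 24 hr; Steady-Glo 30 min RT, luminescence.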
# A549 tox-1: Nrf2 qHTS screen for inhibitors: counterscreen for cytotoxicity; A549 ARE-Fluc cells, CellTiter-Fluor viability, 18-24 h; Potency, µM (doses to about 46 µM), for inactives: at the highest dose activity change, negative = cytotoxicity, most hits filed as inhibitors; 0.16% of 390,000 active; further: potency means the concentration at half of the fitted maximal effect; on the % scale 0 is the no-effect control and ±100 the full control effect
#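 A549 ARE-Fluc cells in 5% FBS OPTI-MEM, 5000 cells/well, rested 2 h then exposed to compounds in concentration-response for 18-24 h at 37 °C. Viability by CellTiter-Fluor fluorescence (Ex 405/Em 525) after 30 min; luciferase luminescence (BugLite, 15 min, RT) read afterwards.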
# Nrf2 inh: Nrf2 qHTS screen for inhibitors; A549 ARE-Fluc reporter, luciferase luminescence, 18-24 h; Potency, µM (highest dose often 46 µM), without a hit: at the highest dose activity change, negative = inhibition, hits mostly inhibitors; 2.1% of 360,000 active; further: potency means the concentration at half of the fitted maximal effect; on the % scale 0 is the no-effect control and ±100 the full control effect; nearly all actives have a fitted effect of over 60% in size
#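 Nrf2 function is reported as luminescence of an ARE-controlled luciferase in A549 cells. Compounds were tested at several concentrations, and a CellTiter-Fluor read on the same wells flagged cytotoxicity.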
# FLuc counter 3: Nrf2 qHTS screen for inhibitors: Purified Fluc Biochemical Counterscreen for Hit Validation. shares compounds with Nrf2 inh. AID 720522, 2013. Potency, µM (doses to about 57.5 µM), for the others: top-dose activity change, negative = inhibition, hits mostly inhibitors. 4% of 1,400 active. purified firefly luciferase, luminescence inhibition; further: potency means the concentration at half of the fitted maximal effect; on the % scale 0 is the no-effect control and ±100 the full control effect; nearly all actives have a fitted effect of over 65% in size
# A549 tox-2: Nrf2 qHTS screen for inhibitors: A549 ARE-Fluc Cytotoxicity Counterscreen for Hit Validation. shares compounds with Nrf2 inh. A549 ARE-Fluc cells, cytotoxicity counterscreen. 2% of 1,400 active. Potency, µM (highest dose often 46.1 µM), for the others: top-dose activity change, negative = cytotoxicity, hits mostly inhibitors;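 further: potency means the concentration at half of the fitted maximal effect; cells exposed to compounds for 18 to 24 hours; on the % scale 0 is the no-effect control and ±100 the full control effect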
# Nrf2 ARE inh: Nrf2 qHTS screen for inhibitors: Nrf2 A549 ARE-Fluc Confirmation Assay for Hit Validation. 74% of 1,400 active. shares compounds with Nrf2 inh. Potency, µM (highest dose often 46.1 µM), inactives show at the highest dose activity change, negative = inhibition, actives largely listed as inhibitors. A549 ARE-firefly luciferase reporter, luminescence. AID 720524, 2013; further: potency means the concentration at half of the fitted maximal effect; on the % scale 0 is the no-effect control and ±100 the full control effect; nearly all actives have a fitted effect of over 65% in size
# * marks the source's active call; other numbers are inactive results; ? = inconclusive; nt = not tested or not shown; [ ] = remark or other dose. Unless noted, the call rests on the fitted dose curve; in most records, active means well fitted curve in the direction sought with a large enough effect; inconclusive means small, poorly fitted or top-dose-only effect, or another doubt; inactive means no such curve, though single readings can be large; an effect the other way counts as inactive or inconclusive.
SMILES,IDH1 R132H inh,LDHA block,12-LOX inh,Nrf2 activator,A549 tox-1,Nrf2 inh,FLuc counter 3,A549 tox-2,Nrf2 ARE inh
Cc1oc(-c2ccc(C(=O)Nc3cccc(C(F)(F)F)c3)cc2)nc1CSc1ccccc1,19%,-8,?,-1%,?,5.8µM*,-1%,-26%,1.8µM*
C[C@H]1O[C@@H](O[C@H]2[C@@H](O)C[C@H](O[C@H]3[C@@H](O)C[C@H](O[C@H]4CC[C@@]5(C)[C@H](CC[C@@H]6[C@@H]5C[C@@H](O)[C@]5(C)[C@@H](C7=CC(=O)OC7)CC[C@]65O)C4)O[C@@H]3C)O[C@@H]2C)C[C@H](O)[C@@H]1O,-8%,-2,6%,-3%,?,0.13µM*,2%,?,0.058µM*
O=C(/C=C/c1ccc(Cl)cc1)NC(=S)Nc1ccc(NC(=O)c2ccco2)cc1,4%,-11,7%,4%,-15%,0.82µM*,0%,-24%,0.82µM*
COc1cc(C2CC(=O)c3c([nH]c(C(=O)OCCOC(C)C)c3C)C2)cc(OC)c1OC (centres undefined),-3%,4,240%,-1%,?,4.6µM*,3%,-12%,9.2µM*
COc1ccc(NC(=O)C2CCCN2S(=O)(=O)c2ccc3nc(-c4ccccc4)[nH]c3c2)cc1 (centres undefined),-2%,6,-18%,0%,2%,-4%,nt,nt,nt
O=[N+]([O-])c1cccc(/C=N/O)c1,nt,-1,?,nt,nt,nt,nt,nt,nt
CCCCCCCC(=O)OCC(=O)[C@@]1(O)CC[C@H]2[C@@H]3CCC4=CC(=O)CC[C@]4(C)[C@H]3[C@@H](O)C[C@@]21C,-5%,-2,-11%,-1%,-1%,0.46µM*,3%,-5%,0.33µM*
Cc1cc(C)nc(NC(=O)/C=C/c2cccs2)c1,2%,-5,-9%,21%,-6%,10%,nt,nt,nt
O=C(Nc1nc(-c2ccccc2)c(-c2ccccc2)s1)c1ccc(S(=O)(=O)N2CCCCC2)cc1,-2%,-1,-13%,2%,3%,5%,nt,nt,nt
C[C@@H]1C=CC(=O)O[C@@H]1c1ccc(Cl)cc1,2%,-8,2%,0%,-1%,9.2µM*,1%,-15%,5.8µM*
CCOC(=O)c1ccc(N2C(=O)c3[nH]nc(-c4ccc(OC)cc4)c3C2c2ccccc2Cl)cc1 (centres undefined),-5%,-6,-8%,-1%,0%,9%,nt,nt,nt
Cc1sc(/N=C/c2cccc3ccccc23)c(C#N)c1C,nt,2,-67%,nt,nt,nt,nt,nt,nt
Cc1ccc(OC2(C(=O)N[C@H]3CCc4ccccc43)CCNCC2)cc1,nt,nt,-6%,nt,nt,nt,nt,nt,nt
Cc1cc(S(=O)(=O)NCc2ccncc2)c(C)cc1Br,5%,-7,-16%,0%,-8%,4.1µM*,-1%,-4%,?
Cc1ccc(/C=C2/SC(=S)N(CCCC(=O)Nc3ccc(O)cc3)C2=O)cc1,0%,0,?,3%,?,9.2µM*,?,?,13µM*
C[C@]12CCC(=O)C=C1CC[C@@H]1[C@@H]2[C@@H](O)C[C@@]2(C)[C@H]1CC[C@]2(O)C(=O)CO,12%,-15,-7%,1%,1%,0.029µM*,3%,?,0.29µM*
Cc1cc(NC(=O)c2cc(-c3ccc(F)cc3)on2)nn1Cc1ccc(Cl)cc1,6%,-8,-12%,0%,-14%,6.5µM*,0%,-10%,2.9µM*
O=C(NC(=S)Nc1ccccc1Br)C1CC1,16%,-4,-22%,4%,6%,16%,nt,nt,nt
O=C(C1CCN(S(=O)(=O)c2ccc(-n3cnnn3)cc2)CC1)N1CCN(c2ccccc2)CC1,2%,2,-14%,1%,4%,21%,nt,nt,nt
O=C(Nc1scc(-c2ccccc2)c1C(=O)O)c1ccccc1F,25%,0,-1%,0%[9.22 µM],-2%,-5%,nt,nt,nt
CCN(c1ccccc1)S(=O)(=O)c1ccc(C(=O)OC2CCCCC2=O)cc1 (centres undefined),nt,?,11%,nt,nt,nt,nt,nt,nt
Cc1ccc2c(c1)[nH]c1c(N3CCN(Cc4ccccc4)CC3)ncnc12,10%,-5,-10%,-2%,?,8.2µM*,-29%,?,12µM*
Cn1cc(C=O)c2cc(F)ccc21,-1%,-3,14%,0%,0%,12%,nt,nt,nt
O=C(Nc1ccncc1)c1cccc(S(=O)(=O)N2CCc3ccccc32)c1,-3%,-4,6%,3%,-20%,8.2µM*,0%,-12%,7.3µM*
COc1ccc2cc3c(N)nn(C(=O)c4ccccc4Cl)c3nc2c1,-9%,-4,7%,-2%,-3%,9.2µM*,-28%,-20%,?
SMILES,IDH1 R132H inh,LDHA block,12-LOX inh,Nrf2 activator,A549 tox-1,Nrf2 inh,FLuc counter 3,A549 tox-2,Nrf2 ARE inh
CCCn1nc(C(=O)N2CCN(S(=O)(=O)c3ccc(C)cc3C)CC2)c2ccccc2c1=O,nt,-1,-21%,nt,nt,nt,nt,nt,nt
CCN(CC)c1ccc(/C=C/c2ccncc2)cc1,nt,nt,nt,nt,nt,nt,-14%,6.5µM*,1.5µM*
CCOc1cc2nc3c4ccccc4n(C)c3nc2cc1OCC,22%,4,-18%,7%,-15%,-13%,nt,nt,nt
CC[n+]1c(/C=C2\Sc3ccccc3N2C)ccc2cccc(C)c21,3%,-10,45µM*,-1%,?,3.7µM*,-14%,6.5µM*,2.6µM*
COc1cccc2c1C(=O)c1c(O)c3c(c(O)c1C2=O)CC(O)(C(=O)CO)CC3OC1CC(N(C)C)C(O)C(C)O1 (centres undefined),-14%,26,-22%,-2%,?,0.46µM*,?,?,0.26µM*
COC(=O)c1cccc(N2CCCC2=O)c1,-1%,-9,1%,0%,7%,1%,nt,nt,nt
